SKN-1 inh – suppressors of acrylamide-induced Pgst-4::GFP reporter in worms, primary screen, SKN-1 inhibitor project, whole organism, uHTS, GFP/RFP fluorescence ratio, strain VP596 | AID 624304, 2012 | 360,000 tested, 0.49% active | C. elegans VP596 Pgst-4::GFP/RFP ratio, 24 h | inhibition, % at 21.8 µM;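 active = interference check ratio from 0.5 to 1.5 plus GFP to RFP signal ratio inhibition reaching or exceeding a fixed threshold, cut at about 30% in these data, passing the limit was not always enough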
M1 antag – human M1 muscarinic receptor antagonists, primary screen, CHO-K1 cells, Fluo-8 calcium fluorescence, 1536-well; Muscarinic acetylcholine receptor M1 (Homo sapiens), P11229; CHO-K1 hM1, ACh EC80 antagonist; inhibition, % at 3 µM; 360,000 tested, 1.3% active;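 active = percent inhibition above its own plate's cutoff, namely the mean of that plate's compound wells plus 3 SD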;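 note: peak over basal fluorescence ratio during 140 s after agonist addition; 0% = ACh EC80 plus DMSO and 100% = DMSO alone without agonist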
Target sequence (P11229 whole entry, looked up): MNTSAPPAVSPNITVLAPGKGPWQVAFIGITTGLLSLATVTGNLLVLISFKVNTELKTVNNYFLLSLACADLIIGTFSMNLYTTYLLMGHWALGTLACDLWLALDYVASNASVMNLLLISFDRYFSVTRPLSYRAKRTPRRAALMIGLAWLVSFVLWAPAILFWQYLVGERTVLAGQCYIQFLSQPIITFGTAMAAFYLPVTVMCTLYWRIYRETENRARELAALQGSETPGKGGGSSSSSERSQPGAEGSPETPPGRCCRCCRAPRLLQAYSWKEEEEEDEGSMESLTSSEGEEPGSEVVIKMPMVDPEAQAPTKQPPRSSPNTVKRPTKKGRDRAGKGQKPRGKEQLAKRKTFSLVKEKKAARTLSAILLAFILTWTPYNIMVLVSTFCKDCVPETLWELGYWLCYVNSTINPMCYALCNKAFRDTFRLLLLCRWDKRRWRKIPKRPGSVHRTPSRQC
M1 PAM – human M1 muscarinic receptor positive allosteric modulators, primary screen, CHO-K1 cells, Fluo-8 calcium fluorescence, 1536-well; CHO-K1 hM1, ACh EC20; 0% = ACh EC20, 100% = maximal ACh; activation, % at 3 µM; 360,000 tested, 0.088% active; in the data active = activation above about 19%, passing the limit was not always enough
Myeloid diff MLP – induction of myeloid progenitor differentiation, primary screen, cell-based, flow cytometry, MLPCN library | AID 624256, 2012 | ER-HoxA9 myeloid progenitors, lysozyme-GFP differentiation | 360,000 tested, 1% active | calls only at 10 µM;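 active = normalized GFP-positive differentiation at or above the plate's own cutoff, the solvent-only control mean plus 3 SD; inconclusive = no clear call, values can overlap the other calls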;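 note: cells exposed to compound for four days before flow analysis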
M1 ag – human M1 muscarinic receptor agonists, primary screen, Fluo-8 calcium fluorescence, CHO-K1 cells, HTS. activation, % at 3 µM. 360,000 tested, 0.33% active. CHO-K1 hM1, agonist mode; 0% DMSO, 100% acetylcholine EC100. Muscarinic acetylcholine receptor M1 (Homo sapiens), P11229. AID 588814, 2011;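 active = activation above the run's mean compound activation plus 3 SD, cut at about 16% in these data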;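 note: peak over basal fluorescence ratio within a 140 s kinetic read after compound addition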
ATG4B inhibitor – ATG4B protease inhibitors, primary screen, biochemical, fluorescence, uHTS | 340,000 tested, 0.51% active | AID 504462, 2011 | Cysteine protease ATG4B (Homo sapiens), Q9Y4P1 | ATG4B cleavage of LC3-PLA2, NBD-HPC fluorescence, 1 h | inhibition, % at 8.33 µM; in the data active = inhibition above about 40%
* hit, by the source's call; i = inactive; u = inconclusive; x = no result shown; + = active, no number. Hits are enriched below; roughly 3.5% of the tested compounds scored in any of these assays.

SMILES | SKN-1 inh | M1 antag | M1 PAM | Myeloid diff MLP | M1 ag | ATG4B inhibitor
C[C@@H]1CN([C@@H](C)CO)C(=O)CCCn2nncc2CO[C@@H]1CN(C)C(=O)Oc1cccc2ccccc12 | 3 | -14 | 3 | i | -5 | x
CCN1/C(=C\C=C\C2=[N+](CC)c3ccccc3C2(C)C)C(C)(C)c2ccccc21 | 66 | 96* | -20 | x | 388* | -3
CS(=O)(=O)c1ccc(C2=C(CNC(=O)c3cccs3)[C@H]3CC[C@@H](C2)N3CCOc2ccccc2)cc1 | 7 | 35* | -25 | i | -11 | x
O=C(/C=C/c1ccc2c(c1)OCO2)c1c(O)n(CCc2ccccc2)c(=O)[nH]c1=O | -15 | -10 | 11 | i | 0 | -4
O=C1NS(=O)c2cc([N+](=O)[O-])cc([N+](=O)[O-])c21 (stereo not given) | 0 | 18 | -4 | i | -2 | -1
CN(C)CC#CCC(O)(c1ccccc1)C1CCCC1 (stereo not given) | -29 | 99* | -28 | i | -7 | 26
Cc1ncc(CN2CCCC(C(=O)c3ccc(C(C)(C)C)cc3)C2)s1 (stereo not given) | -5 | 87* | -30 | i | -10 | 32
O=c1[nH]c2ccccc2n1C1CCN(C(CCc2ccccc2)c2nnnn2-c2ccc3c(c2)OCCO3)CC1 (stereo not given) | 11 | 12 | 3 | i | 5 | x
COc1cccc(C2CCN(C)C2)c1 (stereo not given) | 3 | -4 | -1 | i | 29* | x
CNC(=O)Oc1cccc2c1OC(C)(C)O2 | -10 | 6 | 8 | i | 0 | 1
O=C(c1ccc(C(F)(F)F)cc1)C1CCCN(Cc2ccc(CO)o2)C1 (stereo not given) | -13 | 61* | -26 | i | -7 | -6
CCCCn1c(=O)c(C(=O)Nc2cnccn2)c(O)c2ccccc21 | 8 | -10 | 8 | + | -2 | -6
CN1CCN(c2ccc([N+](=O)[O-])c(SCCO)c2)CC1 | -9 | -2 | 4 | i | -6 | 0
O=C(NC1CC1)c1cn(Cc2ccccc2)nc1-c1ccccc1 | -16 | -9 | 5 | i | -2 | 7
COc1ccc(CCn2c(O)c(C=NCCCN(C)C)c(=O)[nH]c2=O)cc1OC | 3 | -6 | 10 | i | -3 | -3
N#Cc1c(N2CCNCC2)nc(-c2ccco2)c2c1CCCC2 | -3 | -12 | 8 | i | -4 | -2
Cc1ccc(C(C)C)c(OCC#CCN2CCCC2)c1 | 0 | 90* | -22 | i | -6 | 7
COC(=O)C12OCC34C(CC5C(C)=C(O)C(=O)CC5(C)C3C(O)C1O)OC(=O)C(OC(=O)/C=C(\C)C(C)C)C24 (stereo not given) | 56* | -24 | 10 | x | -6 | 14
CC12CC[C@H]3[C@@H](CCC4(O)C[C@H](O)CCC34/C=N/NC(=O)c3ccc(O)cc3)C1(O)CCC2C1=CC(=O)OC1 (stereo not given in full) | 7 | -12 | 12 | i | -2 | -5
CCn1ccnc1CN1CCCC(C(=O)c2ccc(SC)cc2)C1 (stereo not given) | -14 | 77* | -26 | + | -9 | 6
CC1CCN(CC#CCOc2ccc(Cl)cc2)CC1 | 8 | 19 | -21 | i | -10 | 0
COc1ccc(C(=O)N/N=C/C23CC[C@@H](O)CC2(O)CC[C@@H]2[C@@H]3CCC3(C)C(C4=CC(=O)OC4)CCC23O)cc1 (stereo not given in full) | -1 | -1 | 2 | + | -3 | -11
O=C1NC(=O)N(c2ccccc2)C(=O)/C1=C/c1ccoc1 | 16 | 6 | -7 | i | -2 | -1
CCCCc1nc(N2CCNCC2)c(C#N)c2c1CSC(C)(C)C2 | 2 | 54* | -20 | i | -4 | 5
COC(=O)C1=Nc2ccccc2/C1=C\c1c(O)n(-c2ccc(OC)cc2)c(=O)[nH]c1=O | -6 | -8 | 12 | i | -9 | 5
SMILES | SKN-1 inh | M1 antag | M1 PAM | Myeloid diff MLP | M1 ag | ATG4B inhibitor
O=C1NC(=O)N(c2ccc(Cl)cc2)C(=O)/C1=C/c1coc2ccc(O)cc2c1=O | -2 | 1 | 1 | + | 0 | 23
O=C1NC(=O)N(Cc2ccco2)C(=O)/C1=C\c1cccn1CCOc1ccc(Cl)cc1 | -27 | 1 | 3 | + | -8 | 4
COc1ccc(OC(=O)N(C)C[C@H]2OCc3cnnn3CCCC(=O)N([C@@H](C)CO)C[C@H]2C)cc1 | -8 | -21 | 11 | i | -1 | x
Cc1ccc2nsnc2c1-n1c(C)nc2ccccc2c1=O | -4 | -9 | 12 | + | -1 | -2
Cc1cc(C)cc(N2C(=O)NC(=O)/C(=C\c3cccn3-c3ccccc3)C2=O)c1 | -3 | -1 | 9 | i | 0 | 2
CCCCCCC(=O)N/N=C/c1c(O)n(C2CC2)c(=S)[nH]c1=O | -7 | 5 | -1 | i | -4 | -6
CCn1cc(CN2CCCC(C(=O)c3cccc(OC)c3)C2)c(C)n1 (stereo not given) | 1 | 50* | -34 | i | -13 | 11
O=C(Nc1ccc(C(=O)O)cc1)Oc1ccc(N(CCCl)CCCl)cc1 | -11 | -4 | 2 | u | -4 | x
CN1CCN(c2ncc(C=O)s2)CC1 | -1 | 4 | 3 | i | -4 | -1
CCOC(=O)C1=C(NC(=S)NC(=O)c2ccccc2)c2ccccc2CC12CCCC2 | -10 | 18 | -9 | i | -2 | 8
C#CCOC(=O)C1=CCCN(C)C1 | 14 | 83 | -14 | i | 106* | 4
Brc1ccc2[nH]cc(/C=N/N3CCCCC3)c2c1 | -2 | 7 | -5 | i | 32* | -3
CCn1c(P(C)(=O)O)nc2cc(NC(=O)c3ccccc3F)ccc21 | 15 | -5 | -1 | i | -5 | -5
CS(=O)(=O)c1ccc(C2=C(CNC(=O)c3nccs3)[C@H]3CC[C@@H](C2)N3CCOc2ccccc2)cc1 | -4 | 56* | -26 | i | -11 | x
COc1cc(C2NCc3ccccc3-n3cccc32)ccc1O (stereo not given) | -6 | -7 | -13 | i | -3 | -3
O=C1NC(=O)N(c2ccccc2)C(=O)/C1=C/c1coc2ccc(O)cc2c1=O | 1 | -10 | 7 | + | 3 | 6

Source: PubChem (several laboratories)
